In PubChem BioAssay (NCI):
The panel holds about 79,000 compounds, 15% with a hit somewhere; the sample as a whole holds those more often. The source made the active and inactive calls. No stated cut-off is given here; in the data, active means growth inhibition above about 70%; inactive means the rest.

Legend:
[1] = NCI Yeast Anticancer Drug Screen. Data for the rad52 strain (AID 147);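 further: 0% = growth of vehicle-treated control cultures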; conditions: S. cerevisiae rad52 mutant growth inhibition, stronger effect = higher value
How it was run: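 DNA repair-defective yeast; compound exposure; growth scored against vehicle controls.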

[2] = NCI Yeast Anticancer Drug Screen. Data for the wt1 strain (AID 149);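 further: 0% = growth of vehicle-treated wt1 cultures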; conditions: S. cerevisiae wt1 strain (SPY 50644) growth inhibition, stronger effect = higher value
How it was run: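 Yeast wt1 strain exposed to compounds; growth inhibition measured relative to vehicle-treated controls.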

[3] = NCI Yeast Anticancer Drug Screen. Data for the rad50EPP+ strain (AID 151);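 further: 0% = growth of vehicle-treated control cultures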; conditions: S. cerevisiae rad50 mutant strain, stronger effect = higher value
How it was run: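 rad50EPP+ yeast treated with test compounds. Readout: growth vs vehicle control.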

[4] = NCI Yeast Anticancer Drug Screen. Data for the mgt1 strain (AID 153); conditions: S. cerevisiae mgt1 mutant growth inhibition, stronger effect = higher value
How it was run: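 Growth inhibition relative to vehicle controls was scored for the mgt1 yeast strain after compound exposure.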

[5] = NCI Yeast Anticancer Drug Screen. Data for the rad50 strain (AID 155);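 further: 0% = growth of vehicle-only cultures of the same strain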; conditions: S. cerevisiae rad50 strain growth inhibition, stronger effect = higher value
How it was run: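 Yeast carrying a defined DNA repair defect were exposed to test compounds, and growth was compared with vehicle-treated controls to give percent inhibition.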

[6] = NCI Yeast Anticancer Drug Screen. Data for the mec2-1 strain (AID 157); conditions: S. cerevisiae mec2-1 strain, stronger effect = higher value
How it was run: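 Growth inhibition is read against vehicle-treated controls after compound exposure of the mec2-1 yeast strain, which is defective in DNA damage repair or cell cycle control.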

[7] = NCI Yeast Anticancer Drug Screen. Data for the rad14 strain (AID 159);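 further: 0% = growth of vehicle-treated control cultures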; conditions: S. cerevisiae rad14 strain growth inhibition, stronger effect = higher value
How it was run: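 Yeast cells carrying a defined DNA-repair defect were exposed to compounds, and growth inhibition was calculated relative to vehicle-treated control cultures.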

[8] = NCI Yeast Anticancer Drug Screen. Data for the sgs1 mgt1 strain (AID 161);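 further: 0% = growth of cultures given vehicle only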; conditions: S. cerevisiae sgs1 mgt1 strain, stronger effect = higher value
How it was run: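 Growth of a repair-deficient yeast mutant was monitored after compound treatment and expressed as inhibition relative to vehicle-treated cultures.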

[9] = NCI Yeast Anticancer Drug Screen. Data for the CLN2oe strain (AID 163);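 further: 0% = growth of vehicle-only control cultures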; conditions: S. cerevisiae CLN2oe strain, stronger effect = higher value
How it was run: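 Compound-treated yeast; growth vs vehicle ctrl = % inhibition. Genetically altered strain (cell-cycle control).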

[10] = NCI Yeast Anticancer Drug Screen. Data for the cln2 rad14 strain (AID 165);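 further: 0% = growth equal to vehicle treated cultures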; conditions: S. cerevisiae cln2 rad14 strain, stronger effect = higher value
How it was run: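 Growth inhibition, relative to vehicle-treated controls, is the read-out. The test organism is a yeast strain with defined genetic alterations, cln2 rad14.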

[11] = NCI Yeast Anticancer Drug Screen. Data for the bub3 strain (AID 167); conditions: S. cerevisiae bub3 mutant strain, stronger effect = higher value
How it was run: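 Compounds were applied to a genetically altered yeast strain carrying a cell-cycle control defect. Growth inhibition was scored against vehicle-treated controls.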

[12] = NCI Yeast Anticancer Drug Screen. Data for the wt2 strain (AID 169);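 further: 0% = growth of vehicle-treated yeast cultures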; conditions: S. cerevisiae wt2 strain growth inhibition, stronger effect = higher value
How it was run: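 Compound exposure of yeast; growth compared with vehicle controls; inhibition reported.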

[13] = NCI Yeast Anticancer Drug Screen. Data for the mlh1 strain (AID 171);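 further: 0% = growth of vehicle-treated control cultures of the same strain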; conditions: S. cerevisiae mlh1 strain growth inhibition, stronger effect = higher value
How it was run: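 Compounds are applied to a genetically altered yeast strain, and its growth is compared with that of vehicle-treated cultures to give percent inhibition.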

[14] = NCI Yeast Anticancer Drug Screen. Data for the sgs1 strain (AID 173);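 further: 0% = growth of vehicle-only control cultures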; conditions: S. cerevisiae sgs1 mutant, stronger effect = higher value
How it was run: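 Compounds applied to genetically altered yeast; growth compared with vehicle-treated cultures to give % inhibition.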

[15] = NCI Yeast Anticancer Drug Screen. Data for the mlh1 rad18 strain (AID 175); conditions: S. cerevisiae mlh1 rad18 strain growth inhibition, stronger effect = higher value
How it was run: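 Cells of a genetically altered yeast strain, deficient in DNA damage repair, were treated with compound. Their growth was then compared with that of vehicle-treated cultures to give inhibition.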

[16] = NCI Yeast Anticancer Drug Screen. Data for the rad18 strain (AID 177); conditions: S. cerevisiae rad18 mutant growth inhibition, stronger effect = higher value
How it was run: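 Compounds are applied to a repair-deficient yeast strain, and growth is compared with that of vehicle-treated cultures to give percent inhibition.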

[17] = at 5.0 µM (retest, dose inferred, filed as 0.5)
[18] = at 50.0 µM (retest, dose inferred, filed as 5.0)

Measured: growth inhibition

Cc1ccc(-c2ccc(Nc3c4ccccc4nc4ccccc34)cc2)cn1
active: [1]; at 11.0 µM 90% | [1]; at 33.0 µM 95% | [1]; at 100.0 µM 92% | [2]; at 33.0 µM 90% | [3]; at 11.0 µM 85% | [3]; at 33.0 µM 95% | [3]; at 100.0 µM 95% | [4]; at 33.0 µM 83% | [4]; at 100.0 µM 95% | [5]; [17] 81% | [5]; at 11.0 µM 90% | [5]; at 33.0 µM 93% | [5]; [18] 97% | [5]; at 50.0 µM 97% | [5]; at 100.0 µM 88% | [6]; at 33.0 µM 86% | [6]; [18] 98% | [6]; at 50.0 µM 90.4% | [6]; at 100.0 µM 84% | [7]; at 33.0 µM 75% | [8]; [18] 75% | [8]; at 50.0 µM 80.2% | [9]; at 33.0 µM 85% | [9]; at 100.0 µM 73% | [10]; [18] 70% | [11]; at 33.0 µM 79% | [11]; [18] 84% | [12]; at 33.0 µM 92% | [13]; at 33.0 µM 88% | [13]; at 100.0 µM 72% | [14]; at 33.0 µM 94% | [14]; at 100.0 µM 88% | [15]; [18] 89% | [15]; at 50.0 µM 90.1% | [16]; at 33.0 µM 89% | [16]; at 100.0 µM 86%
inactive: [1]; at 1.2 µM 6% | [1]; at 3.7 µM 48% | [2]; at 1.2 µM 30% | [2]; at 3.7 µM 20% | [2]; at 11.0 µM 43% | [2]; at 100.0 µM 67% | [3]; at 1.2 µM 22% | [3]; at 3.7 µM 44% | [4]; at 1.2 µM 4% | [4]; at 3.7 µM -5% | [4]; at 11.0 µM 7% | [5]; at 1.2 µM 15% | [5]; at 3.7 µM 60% | [6]; at 1.2 µM -20% | [6]; at 3.7 µM -25% | [6]; [17] 9% | [6]; at 11.0 µM 11% | [7]; at 1.2 µM -27% | [7]; at 3.7 µM -19% | [7]; at 11.0 µM -4% | [7]; at 100.0 µM 59% | [8]; [17] 8% | [9]; at 1.2 µM 15% | [9]; at 3.7 µM 19% | [9]; at 11.0 µM 29% | [10]; [17] 37% | [10]; at 50.0 µM 58.6% | [11]; at 1.2 µM -5% | [11]; at 3.7 µM -45% | [11]; [17] 5% | [11]; at 11.0 µM -12% | [11]; at 50.0 µM 25.5% | [11]; at 100.0 µM 36% | [12]; at 1.2 µM -14% | [12]; at 3.7 µM 2% | [12]; at 11.0 µM 22% | [12]; at 100.0 µM 39% | [13]; at 1.2 µM 5% | [13]; at 3.7 µM 2% | [13]; at 11.0 µM 18% | [14]; at 1.2 µM 3% | [14]; at 3.7 µM 6% | [14]; at 11.0 µM 44% | [15]; [17] 16% | [16]; at 1.2 µM 0% | [16]; at 3.7 µM -10% | [16]; at 11.0 µM 12%

CCOC(=O)c1cc([N+](=O)[O-])cc([N+](=O)[O-])c1Sc1ncnc2nc[nH]c12
active: [1]; at 100.0 µM 95% | [2]; at 100.0 µM 97% | [3]; at 100.0 µM 82% | [4]; at 33.0 µM 83% | [4]; at 100.0 µM 98% | [5]; [18] 75% | [5]; at 100.0 µM 96% | [6]; at 100.0 µM 97% | [7]; at 100.0 µM 97% | [8]; [18] 75% | [9]; at 100.0 µM 97% | [10]; at 50.0 µM 77.2% | [11]; at 33.0 µM 70% | [11]; [18] 70% | [11]; at 100.0 µM 96% | [12]; at 100.0 µM 96% | [13]; at 33.0 µM 85% | [13]; at 100.0 µM 97% | [14]; at 33.0 µM 74% | [14]; at 100.0 µM 96% | [15]; [18] 89% | [15]; at 50.0 µM 78.5% | [16]; at 33.0 µM 81% | [16]; at 100.0 µM 97%
inactive: [1]; at 1.2 µM 13% | [1]; at 3.7 µM 2% | [1]; at 11.0 µM 11% | [1]; at 33.0 µM 62% | [2]; at 1.2 µM -29% | [2]; at 3.7 µM -44% | [2]; at 11.0 µM -32% | [2]; at 33.0 µM 50% | [3]; at 1.2 µM -6% | [3]; at 3.7 µM -11% | [3]; at 11.0 µM 13% | [3]; at 33.0 µM 62% | [4]; at 1.2 µM -17% | [4]; at 3.7 µM -18% | [4]; at 11.0 µM -8% | [5]; at 1.2 µM -15% | [5]; at 3.7 µM -15% | [5]; [17] 36% | [5]; at 11.0 µM 1% | [5]; at 33.0 µM 68% | [5]; at 50.0 µM 36% | [6]; at 1.2 µM -33% | [6]; at 3.7 µM -28% | [6]; [17] 22% | [6]; at 11.0 µM -2% | [6]; at 33.0 µM 65% | [6]; [18] 69% | [6]; at 50.0 µM 60% | [7]; at 1.2 µM -30% | [7]; at 3.7 µM -21% | [7]; at 11.0 µM -9% | [7]; at 33.0 µM 66% | [8]; [17] 52% | [8]; at 50.0 µM 62% | [9]; at 1.2 µM -19% | [9]; at 3.7 µM -33% | [9]; at 11.0 µM -23% | [9]; at 33.0 µM 54% | [10]; [17] 5% | [10]; [18] -16% | [11]; at 1.2 µM -26% | [11]; at 3.7 µM -12% | [11]; [17] 38% | [11]; at 11.0 µM -11% | [11]; at 50.0 µM 59.5% | [12]; at 1.2 µM -29% | [12]; at 3.7 µM -22% | [12]; at 11.0 µM -24% | [12]; at 33.0 µM 18% | [13]; at 1.2 µM -31% | [13]; at 3.7 µM 2% | [13]; at 11.0 µM 2% | [14]; at 1.2 µM -11% | [14]; at 3.7 µM -5% | [14]; at 11.0 µM 2% | [15]; [17] 42% | [16]; at 1.2 µM -18% | [16]; at 3.7 µM -7% | [16]; at 11.0 µM 28%
